Assay results from the supplement of paper PMC8975748.
Structures can show the parent of a compound that is named as a salt. ± gives the standard deviation of the averaged measurements.

Assays:
[1] = tested on: Saccharomyces cerevisiae BY4741 SeMeCo community; assay: mean cell size (pixel area) (pixels); higher = larger cells; details: 10 µM; 24 h; SM minimal medium
How it was run: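 A fluorescent Saccharomyces cerevisiae BY4741 community carrying four plasmids was used, with each plasmid complementing one auxotrophy and bearing a fluorescent marker. An overnight preculture at OD600 = 1.0 was diluted to OD600 = 0.3, and 70 µl went into 384-well plates acoustically predosed with drug (final 10 µM) in SM medium for 24 h. After paraformaldehyde fixation, cells were imaged by automated confocal microscopy and analysed in Harmony, giving the mean cell pixel area per well. Each value is the average of 3 replicates. Same SeMeCo high-content imaging drug screen: Selleck FDA-approved drugs at 10 µM, 24 h in SM medium, 384-well plates, 3 replicates.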

[2] = tested on: Saccharomyces cerevisiae BY4741 SeMeCo community; assay: z-score of prototroph abundance vs DMSO median; higher = larger share of this subpopulation than in DMSO controls; details: 10 µM; 24 h; SM minimal medium; subpopulation (auxotrophy): Prototroph
How it was run: (§1)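 Scoring was based on each subpopulation's abundance, expressed as a z-score against the vehicle-well median. A Saccharomyces cerevisiae BY4741 community with four plasmids, each restoring one auxotrophy and encoding a distinct fluorescent protein, was pre-grown overnight to OD600 1.0, diluted to 0.3, and added at 70 µl to 384-well plates acoustically predosed with library drugs (10 µM final). It then grew 24 h in minimal SM medium before paraformaldehyde fixation and automated confocal microscopy, with single-auxotroph fluorescent strains setting thresholds and autofluorescence correction.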

[3] = tested on: Saccharomyces cerevisiae BY4741 SeMeCo community; assay: z-score of subpopulation abundance vs DMSO median, subpopulation auxotrophic for M; higher = larger share of this subpopulation than in DMSO controls; details: 10 µM; 24 h; SM minimal medium; subpopulation (auxotrophy): M
How it was run: as §1

[4] = tested on: Saccharomyces cerevisiae BY4741 SeMeCo community; assay: z-score of subpopulation abundance vs DMSO median, subpopulation auxotrophic for L; higher = larger share of this subpopulation than in DMSO controls; details: 10 µM; 24 h; SM minimal medium; subpopulation (auxotrophy): L
How it was run: as §1

[5] = tested on: Saccharomyces cerevisiae BY4741 SeMeCo community; assay: z-score of subpopulation abundance vs DMSO median, subpopulation auxotrophic for U; higher = larger share of this subpopulation than in DMSO controls; details: 10 µM; 24 h; SM minimal medium; subpopulation (auxotrophy): U
How it was run: as §1

[6] = tested on: Saccharomyces cerevisiae BY4741 SeMeCo community; assay: z-score of subpopulation abundance vs DMSO median, subpopulation auxotrophic for H; higher = larger share of this subpopulation than in DMSO controls; details: 10 µM; 24 h; SM minimal medium; subpopulation (auxotrophy): H
How it was run: as §1

[7] = tested on: Saccharomyces cerevisiae BY4741 SeMeCo community; assay: z-score of subpopulation abundance vs DMSO median, subpopulation auxotrophic for LU; higher = larger share of this subpopulation than in DMSO controls; details: 10 µM; 24 h; SM minimal medium; subpopulation (auxotrophy): LU
How it was run: as §1

[8] = tested on: Saccharomyces cerevisiae BY4741 SeMeCo community; assay: z-score of subpopulation abundance vs DMSO median, subpopulation auxotrophic for LM; higher = larger share of this subpopulation than in DMSO controls; details: 10 µM; 24 h; SM minimal medium; subpopulation (auxotrophy): LM
How it was run: as §1

[9] = tested on: Saccharomyces cerevisiae BY4741 SeMeCo community; assay: z-score of subpopulation abundance vs DMSO median, subpopulation auxotrophic for HM; higher = larger share of this subpopulation than in DMSO controls; details: 10 µM; 24 h; SM minimal medium; subpopulation (auxotrophy): HM
How it was run: as §1

[10] = tested on: Saccharomyces cerevisiae BY4741 SeMeCo community; assay: z-score of subpopulation abundance vs DMSO median, subpopulation auxotrophic for UM; higher = larger share of this subpopulation than in DMSO controls; details: 10 µM; 24 h; SM minimal medium; subpopulation (auxotrophy): UM
How it was run: as §1

[11] = tested on: Saccharomyces cerevisiae BY4741 SeMeCo community; assay: z-score of subpopulation abundance vs DMSO median, subpopulation auxotrophic for HLU; higher = larger share of this subpopulation than in DMSO controls; details: 10 µM; 24 h; SM minimal medium; subpopulation (auxotrophy): HLU
How it was run: as §1

[12] = tested on: Saccharomyces cerevisiae BY4741 SeMeCo community; assay: z-score of subpopulation abundance vs DMSO median, subpopulation auxotrophic for HLM; higher = larger share of this subpopulation than in DMSO controls; details: 10 µM; 24 h; SM minimal medium; subpopulation (auxotrophy): HLM
How it was run: as §1

[13] = tested on: Saccharomyces cerevisiae BY4741 SeMeCo community; assay: z-score of subpopulation abundance vs DMSO median, subpopulation auxotrophic for HUM; higher = larger share of this subpopulation than in DMSO controls; details: 10 µM; 24 h; SM minimal medium; subpopulation (auxotrophy): HUM
How it was run: as §1

[14] = tested on: Saccharomyces cerevisiae BY4741 SeMeCo community; assay: z-score of subpopulation abundance vs DMSO median, subpopulation auxotrophic for HLUM; higher = larger share of this subpopulation than in DMSO controls; details: 10 µM; 24 h; SM minimal medium; subpopulation (auxotrophy): HLUM
How it was run: as §1

[15] = tested on: Saccharomyces cerevisiae BY4741 SeMeCo community; assay: z-score of subpopulation abundance vs DMSO median, subpopulation auxotrophic for HL; higher = larger share of this subpopulation than in DMSO controls; details: 10 µM; 24 h; SM minimal medium; subpopulation (auxotrophy): HL
How it was run: as §1

[16] = tested on: Saccharomyces cerevisiae BY4741 SeMeCo community; assay: z-score of subpopulation abundance vs DMSO median, subpopulation auxotrophic for LUM; higher = larger share of this subpopulation than in DMSO controls; details: 10 µM; 24 h; SM minimal medium; subpopulation (auxotrophy): LUM
How it was run: as §1

[17] = tested on: Saccharomyces cerevisiae BY4741 SeMeCo community; assay: z-score of subpopulation abundance vs DMSO median, subpopulation auxotrophic for HU; higher = larger share of this subpopulation than in DMSO controls; details: 10 µM; 24 h; SM minimal medium; subpopulation (auxotrophy): HU
How it was run: as §1

Compound	mean cell size [1]	z-score of prototroph abundance [2]	z-score of subpopulation abundance [3]	z-score of subpopulation abundance [4]	z-score of subpopulation abundance [5]	z-score of subpopulation abundance [6]	z-score of subpopulation abundance [7]	z-score of subpopulation abundance [8]	z-score of subpopulation abundance [9]	z-score of subpopulation abundance [10]	z-score of subpopulation abundance [11]	z-score of subpopulation abundance [12]	z-score of subpopulation abundance [13]	z-score of subpopulation abundance [14]	z-score of subpopulation abundance [15]	z-score of subpopulation abundance [16]	z-score of subpopulation abundance [17]
CCN(CC)C(=O)C1(c2ccccc2)CC1CN (stereo unspecified) [Milnacipran HCl]	12.3 ± 0.28	0.28	-0.86	0.74	0.47	-1.04	0.01	0	-0.8	0.33	-0.08	-0.14	-0.13	-0.13	–	–	–
CC[C@@]1(O)C(=O)OCc2c1cc1n(c2=O)Cc2cc3cc(O)ccc3nc2-1 [(S)-10-Hydroxycamptothecin]	12.41 ± 0.077	0.14	0.87	1.09	-1.66	0.82	-0.98	1.48	0.81	-0.98	0.14	0.07	-0.24	-0.28	0.62	0.42	–
OCCN1CCN(CCCN2c3ccccc3Sc3ccc(C(F)(F)F)cc32)CC1 [Fluphenazine dihydrochloride]	12.4 ± 0.097	-0.57	-0.08	1.3	-0.38	–	0.63	0.55	0.59	-1.12	1.24	1.11	-0.44	0.51	1.51	–	–
CC1(C)[C@H](C(=O)O)N2C(=O)C[C@H]2S1(=O)=O [Sulbactam]	12.3 ± 0.16	0.75	0.57	0.57	–	-0.12	-0.53	1.07	-0.43	–	-0.86	-1.04	-0.35	-0.44	-0.53	–	–
CC(=O)OC(C)C[N+](C)(C)C (stereo unspecified) [Methacholine chloride]	12.5 ± 0.13	-0.97	0	0.65	0.32	–	1.46	0.88	0.64	0.68	0.55	0.76	0.26	–	–	0.92	0.67
CO/N=C(\C(=O)N[C@@H]1C(=O)N2C(C(=O)OC(C)OC(C)=O)=C(COC(N)=O)CS[C@H]12)c1ccco1 (stereo partly specified) [Cefuroxime axetil]	12.59 ± 0.065	-0.04	-0.61	-0.95	1.94	-0.4	-0.86	-1.34	-0.74	0.26	-0.22	-0.11	0.05	0.39	-0.54	-0.64	–
C[n+]1ccccc1C=NO [Pralidoxime Iodide]	12.27 ± 0.1	-0.53	0.07	-0.18	0.58	-0.39	0.19	0.72	0.77	0.29	-0.23	0.32	0.13	0.03	0.06	–	–
CC(C)c1c(C(=O)Nc2ccccc2)c(-c2ccccc2)c(-c2ccc(F)cc2)n1CC[C@@H](O)C[C@@H](O)CC(=O)O [Atorvastatin Calcium]	12 ± 0.14	-7.41	0.46	0.91	0.01	7.9	2.65	2.22	9.85	4.62	8.01	9.32	7.67	4.28	–	4.29	–
CC1(C)S[C@@H]2[C@H](NC(=O)[C@H](N)c3ccccc3)C(=O)N2[C@H]1C(=O)O [Ampicillin sodium]	12.3 ± 0.15	0.8	-0.4	0.09	0.29	-0.9	0.12	-0.28	-0.71	-0.31	-0.42	-0.99	-0.12	-0.67	-0.73	-0.14	–
CC1CCc2cc(F)cc3c(=O)c(C(=O)O)cn1c23 (stereo unspecified) [Flumequine]	12.3 ± 0.18	1.18	-1.12	-0.69	0.29	-1	-0.58	-1.29	-1.42	-1.16	0.18	-0.73	-0.88	0.55	-0.81	-0.22	–
CCOC(=O)OC(C)OC1=C(C(=O)Nc2ccccn2)N(C)S(=O)(=O)c2ccccc21 (stereo unspecified) [Ampiroxicam]	12.3 ± 0.37	–	0	-0.1	-0.79	-0.19	-0.67	0.15	-0.5	0.08	-0.83	-0.4	-0.48	-0.78	-0.64	-0.42	–
CO[C@H]1C[C@@H]2CC[C@@H](C)[C@@](O)(O2)C(=O)C(=O)N2CCCC[C@H]2C(=O)O[C@H]([C@H](C)C[C@@H]2CC[C@H](n3cnnn3)[C@H](OC)C2)CC(=O)[C@H](C)/C=C(\C)[C@@H](O)[C@@H](OC)C(=O)[C@H](C)C[C@H](C)/C=C/C=C/C=C/1C [Zotarolimus(ABT-578)]	13.94 ± 0.041	-17.5	-0.02	0.32	3.68	14.4	3.23	2.28	23.2	7.28	18.8	18.4	22.3	–	15.7	5.72	23.5
CN(C)CCn1nnnc1SCC1=C(C(=O)O)N2C(=O)[C@@H](NC(=O)Cc3csc(N)n3)[C@H]2SC1 [Cefotiam hydrochloride]	12.24 ± 0.031	-1.4	1.1	1.99	-0.08	–	1.53	1.06	1.4	1.04	1.21	0.75	0.5	0.99	1.92	1.11	–
CC1=CC[C@@](O)(C(C)C)CC1 [Terpinen-4-ol]	12.39 ± 0.073	-0.41	-1.02	0.37	0.8	-0.04	0.74	-0.03	-0.39	0.26	0.05	0.54	-0.35	0.81	-0.57	0.2	–
Nc1cc(C(Cl)=C(Cl)Cl)c(S(N)(=O)=O)cc1S(N)(=O)=O [Clorsulon]	12.46 ± 0.016	–	-0.33	0.16	0.03	0.76	0.95	-0.35	0.02	0.16	0.22	0.02	0.92	0.24	0.48	1.09	–
